The other results are listed elsewhere or left out. Calls of active or inactive are those of the source.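 How the source made its calls, unless noted: active means mean inhibition above about 50% in the one-dose retest (limit read from the data); inactive means the rest.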
What was measured:
[1] = biological target: Sentrin-specific protease 8 (Homo sapiens) (UniProt Q96LD8); experiment: human SENP8 peptidase blockers, hit retest – biochemical, luminescence, single concentration, confirmation (AID 488912;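 active means mean inhibition across replicates above about 50%, limit read from the data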); details: Recombinant SENP8, Z-RLRGG-aminoluciferin luminescence, 60 min; at 12.5 µM; stronger effect = higher value
[2] = biological target: Sentrin-specific protease 6 (Homo sapiens) (UniProt Q9GZR1); experiment: inhibition of human SENP6 catalytic domain – biochemical, luminescence, single concentration, confirmation (AID 488915); details: recombinant SENP6, Z-RLRGG-aminoluciferin luminescence; at 12.5 µM; stronger effect = higher value
[3] = biological target: Sentrin-specific protease 7 (Homo sapiens) (UniProt Q9BQF6); experiment: human SENP7 peptidase blockers, hit retest – biochemical, luminescence, single concentration, confirmation (AID 488917); details: recombinant SENP7, Z-RLRGG-aminoluciferin luminescence, 40 min; at 12.5 µM; stronger effect = higher value
Caspase-3 (Homo sapiens) = Caspase-3 (Homo sapiens) (UniProt P42574); experiment: human caspase-3 activity blockade, out-of-family – biochemical, single concentration, selectivity assay for SENP inhibitor project, confirmation (AID 488918;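 active means mean inhibition above about 50%, limit read from the data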;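 further: plate controls were enzyme with DMSO for no effect and wells without caspase-3 for full effect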); details: purified caspase-3, Z-DEVD-aminoluciferin luminescence, 60 min; at 12.5 µM; stronger effect = higher value
[4] = Ultra-Glo luciferase signal interference – biochemical, single concentration, SENP8 reaction pre-completed, artefact control for SENP inhibitor project, confirmation (AID 488919;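 active means mean inhibition above about 50% when retested at one dose, limit read from the data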;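 further: plate controls were DMSO wells with completed reaction for no effect and substrate without enzyme for full effect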); details: Pre-incubated SENP8/Z-RLRGG-aminoluciferin, luciferase luminescence interference; at 12.5 µM; stronger effect = higher value
[5] = PERK-eIF2a-CHOP pathway stimulators, retested – cell-based, CHO-CHOP luciferase reporter, single concentration, confirmation (AID 463112; in the data active means activation above about 33%;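 further: 0% = DMSO wells and 100% = tunicamycin 10 µg/mL wells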); details: CHO-CHOP cells, CHOP-luciferase reporter luminescence; at 10 µM; stronger effect = higher value; percent of tunicamycin response, DMSO as zero
[6] = HIF-2a driven luciferase blockers, single dose – luminescence, 786-0 RCC cells, confirmation (AID 651580;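 active means mean inhibition across four replicates of at least 40 percent at the single tested concentration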); details: HIF-2a luciferase reporter luminescence, overnight, at 18.8 µM, stronger effect = higher value
[7] = HIF-1a luciferase reporter signal reduction – MiaPaCa-2 cells, single concentration, counter-screen for HIF-2a inhibitor project, confirmation (AID 651589;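 active means mean inhibition of the reporter signal across four replicates at the single tested dose of 50% or more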); details: MiaPaCa-2 HIF-1a luciferase reporter, desferoxamine, overnight; at 18.8 µM; stronger effect = higher value
[8] = biological target: Tumor necrosis factor receptor superfamily member 10B (Homo sapiens) (UniProt O14763); experiment: viability loss of caspase-8 NB7 cells with TRAIL – with/without TRAIL, luminescence panel, confirmation (AID 651596; in the data active means activity above about 50%); details: NB7 neuroblastoma + caspase-8, TRAIL sensitization, NB7 Caspase-8, with TRAIL, mean of runs, at 10 µM, stronger effect = higher value
[9] = as above; details: NB7 neuroblastoma + caspase-8, without TRAIL, NB7 Caspase-8, without TRAIL, mean of runs, at 10 µM
[10] = Brca1-Bard1 BiLC signal decrease – luminescence, single concentration, counter-screen for Mdm2/MdmX interaction inhibitor project, confirmation (AID 504668; call rule not given here); details: Brca1/Bard1 bimolecular luciferase complementation counterscreen, at 8 µM, stronger effect = higher value
[11] = NF-kB reporter suppression in CF airway cells – cell-based, GFP fluorescence, single concentration, confirmation (AID 602472; in the data active means inhibition above about 40%;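 further: stimulus PAF is a Pseudomonas aeruginosa filtrate and not platelet activating factor; plate controls were DMSO wells with stimulus for no effect and unstimulated DMSO wells for full effect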); details: KKLEB CF airway cells, PAF-induced NF-kB-GFP fluorescence, overnight; at 5 µM; stronger effect = higher value
[12] = biological target: Tumor necrosis factor receptor superfamily member 10B (Homo sapiens) (UniProt O14763); experiment: compound enhancement of TRAIL-induced cell killing – NB7 cells plus caspase-8, luminescence, panel, dose response (AID 652002); details: NB7 neuroblastoma +caspase-8, TRAIL sensitization, luminescence viability, NB7+Caspase-8, with TRAIL, run 1; at 12.5 µM (top of the series)
[13] = biological target: Tumor necrosis factor receptor superfamily member 10B (Homo sapiens) (UniProt O14763); experiment: as above; details: NB7 neuroblastoma +caspase-8, TRAIL sensitization, luminescence viability, NB7+Caspase-8, with TRAIL, run 2; at 12.5 µM (top of the series)
[14] = as above; details: NB7 neuroblastoma +caspase-8, no TRAIL, compound-alone cytotoxicity counter-screen, luminescence viability, NB7+Caspase-8, run 1; at 12.5 µM (top of the series) unless noted
[15] = as above; details: NB7 neuroblastoma +caspase-8, no TRAIL, compound-alone cytotoxicity counter-screen, luminescence viability, NB7+Caspase-8, run 2; at 12.5 µM (top of the series) unless noted

Sequence of Sentrin-specific protease 7 (Homo sapiens) (Q9BQF6 706-1050 limits assumed): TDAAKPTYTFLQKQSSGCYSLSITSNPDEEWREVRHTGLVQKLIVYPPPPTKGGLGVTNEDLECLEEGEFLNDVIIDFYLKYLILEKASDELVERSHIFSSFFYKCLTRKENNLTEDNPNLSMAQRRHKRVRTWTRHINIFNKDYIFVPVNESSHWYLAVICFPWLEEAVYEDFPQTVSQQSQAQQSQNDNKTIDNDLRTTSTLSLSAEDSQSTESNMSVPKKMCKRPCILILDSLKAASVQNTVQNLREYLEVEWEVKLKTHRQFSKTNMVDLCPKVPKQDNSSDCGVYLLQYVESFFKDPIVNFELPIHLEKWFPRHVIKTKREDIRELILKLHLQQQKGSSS
Sequence of Caspase-3 (Homo sapiens) (P42574 28-227 limits assumed): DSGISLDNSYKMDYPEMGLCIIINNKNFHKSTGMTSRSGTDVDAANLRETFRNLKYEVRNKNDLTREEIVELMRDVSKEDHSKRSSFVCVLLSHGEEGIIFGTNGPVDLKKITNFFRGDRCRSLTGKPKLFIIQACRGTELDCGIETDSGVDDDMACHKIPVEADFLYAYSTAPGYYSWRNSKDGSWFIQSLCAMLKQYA
Sequence of Sentrin-specific protease 8 (Homo sapiens) (Q96LD8 whole entry, looked up, the tested form may be a part): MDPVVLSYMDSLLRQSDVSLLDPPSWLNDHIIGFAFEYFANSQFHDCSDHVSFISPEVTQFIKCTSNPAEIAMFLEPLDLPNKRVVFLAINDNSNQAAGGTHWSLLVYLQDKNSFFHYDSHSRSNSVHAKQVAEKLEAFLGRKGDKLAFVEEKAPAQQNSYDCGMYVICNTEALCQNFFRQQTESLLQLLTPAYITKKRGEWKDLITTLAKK
Sequence of Tumor necrosis factor receptor superfamily member 10B (Homo sapiens) (O14763 whole entry, looked up): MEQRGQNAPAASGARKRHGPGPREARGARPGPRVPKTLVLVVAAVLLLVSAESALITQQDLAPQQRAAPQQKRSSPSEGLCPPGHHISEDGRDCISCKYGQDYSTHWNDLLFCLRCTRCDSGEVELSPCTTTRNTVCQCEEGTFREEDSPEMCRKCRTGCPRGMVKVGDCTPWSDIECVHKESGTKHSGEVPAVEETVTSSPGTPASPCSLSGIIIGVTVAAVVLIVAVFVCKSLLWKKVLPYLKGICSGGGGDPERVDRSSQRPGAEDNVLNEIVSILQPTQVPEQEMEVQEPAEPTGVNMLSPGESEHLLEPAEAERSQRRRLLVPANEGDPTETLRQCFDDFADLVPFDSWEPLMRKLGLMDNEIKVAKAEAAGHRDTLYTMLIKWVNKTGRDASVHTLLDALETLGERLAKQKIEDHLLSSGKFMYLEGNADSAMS
Sequence of Sentrin-specific protease 6 (Homo sapiens) (Q9GZR1 628-1112 limits assumed): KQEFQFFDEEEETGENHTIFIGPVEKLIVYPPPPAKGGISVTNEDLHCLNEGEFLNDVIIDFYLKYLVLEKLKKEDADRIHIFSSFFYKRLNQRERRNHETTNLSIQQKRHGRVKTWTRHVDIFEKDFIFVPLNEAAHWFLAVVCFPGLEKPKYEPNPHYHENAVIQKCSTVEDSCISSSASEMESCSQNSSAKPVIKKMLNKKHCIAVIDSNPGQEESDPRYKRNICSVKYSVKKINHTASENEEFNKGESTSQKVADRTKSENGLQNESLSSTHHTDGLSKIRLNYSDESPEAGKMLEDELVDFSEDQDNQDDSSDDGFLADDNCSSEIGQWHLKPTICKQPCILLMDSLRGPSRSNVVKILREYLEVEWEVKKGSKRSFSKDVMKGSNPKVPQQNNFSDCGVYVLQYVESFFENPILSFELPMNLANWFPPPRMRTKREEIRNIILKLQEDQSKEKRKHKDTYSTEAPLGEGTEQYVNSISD

Structure (SMILES): Cc1cc(N=Nc2ccc3ccccc3c2)ccc1O
- inhibition [1]: 98.3% (active)
- inhibition [2]: 98.9% (active)
- inhibition [3]: 102% (active)
- inhibition (Caspase-3 (Homo sapiens)): 85.7% (active)
- inhibition [4]: 76.6% (active)

Structure (SMILES): CC1=CC(C)(C)Nc2ccc(OC(=O)CN3C(=O)C4CCCCC4C3=O)cc21 (configuration not stated)
- activation [5]: 68% (active)
- inhibition [6]: 86.9% (active)
- inhibition [7]: 86.2% (active)

Structure (SMILES): COc1ccc(/C=C/c2noc(-c3ccccc3OC(C)=O)n2)cc1
- inhibition [1]: 55.1% (active)
- inhibition [2]: 87.7% (active)
- inhibition [3]: 94.5% (active)
- inhibition (Caspase-3 (Homo sapiens)): 77% (active)
- inhibition [4]: 22.7% (inactive)

Structure (SMILES): COC(=O)c1ccc(NCC(=O)c2ccccc2)cc1
- inhibition [1]: 10.5% (inactive)
- inhibition [2]: 97.3% (active)
- inhibition [3]: 103% (active)
- inhibition (Caspase-3 (Homo sapiens)): 96% (active)
- inhibition [4]: 60.5% (active)

Structure (SMILES): O=C(Nc1ccccc1)c1cc2ccccc2[nH]1
- inhibition [1]: -22.5% (inactive)
- inhibition [2]: -15.9% (inactive)
- inhibition [3]: 1.9% (inactive)
- inhibition (Caspase-3 (Homo sapiens)): -4.8% (inactive)
- inhibition [4]: 8.3% (inactive)

Structure (SMILES): O=C1C=CC(=O)N1c1ccc(N2CCCCC2)cc1
- activation [5]: 60.2% (active)
- inhibition [6]: 17.3% (inactive)
- inhibition [7]: -4.26% (inactive)

Structure (SMILES): COc1ccc(C(=O)Nc2ccc(C3(C#N)CCCC3)cc2)cc1OC
- inhibition [1]: 93% (active)
- inhibition [2]: 93.6% (active)
- inhibition [3]: 101% (active)
- inhibition (Caspase-3 (Homo sapiens)): 91.9% (active)
- inhibition [4]: 83.2% (active)

Structure (SMILES): O=C(Nc1ccc(OC(F)(F)F)cc1)c1ccc2c(c1)no[n+]2[O-]
- activation [5]: 24.4% (inactive)
- activity [8]: 90%
- activity [9]: 96.8%

Structure (SMILES): CC(OC(=O)c1ccc2ccccc2n1)C(=O)c1ccccc1 (configuration not stated)
- inhibition [1]: 54.3% (active)
- inhibition [2]: 50% (inactive)
- inhibition [3]: 87.7% (active)
- inhibition (Caspase-3 (Homo sapiens)): 75% (active)
- inhibition [4]: 64.5% (active)

Structure (SMILES): O=C(OC1CCOC1=O)c1ccc(-c2nc3ccccc3s2)s1 (configuration not stated)
- inhibition [1]: 92.5% (active)
- inhibition [2]: 95.8% (active)
- inhibition [3]: 100% (active)
- inhibition (Caspase-3 (Homo sapiens)): 96.3% (active)
- inhibition [4]: 83.8% (active)

Structure (SMILES): O=C(Nc1nc2ccc([N+](=O)[O-])cc2s1)c1ccncc1
- inhibition [1]: 16% (inactive)
- inhibition [2]: 17.5% (inactive)
- inhibition [3]: 15.1% (inactive)
- inhibition (Caspase-3 (Homo sapiens)): 7.6% (inactive)
- inhibition [4]: 15.8% (inactive)

Structure (SMILES): CCc1ccc(NC(=O)C(=O)NNC(=O)c2cccs2)cc1
- inhibition [1]: 58.4% (active)
- inhibition [2]: 73.4% (active)
- inhibition [3]: 93.2% (active)
- inhibition (Caspase-3 (Homo sapiens)): 89.9% (active)
- inhibition [4]: 5.2% (inactive)

Structure (SMILES): CC(C)CCNC(=O)c1ccc2c(Cl)c3c(nc2c1)CCC3
- inhibition [1]: 84.1% (active)
- inhibition [2]: 88.3% (active)
- inhibition [3]: 97.4% (active)
- inhibition (Caspase-3 (Homo sapiens)): 57.1% (active)
- inhibition [4]: 52.5% (active)

Structure (SMILES): Brc1ccc2nc(N3CCCC3)sc2c1
- inhibition [1]: 83.5% (active)
- inhibition [2]: 95.8% (active)
- inhibition [3]: 102% (active)
- inhibition (Caspase-3 (Homo sapiens)): 81.3% (active)
- inhibition [4]: 38.6% (inactive)

Structure (SMILES): O=C(/C(=C/c1cccc(Cl)c1)c1nc2ccccc2[nH]1)c1ccccc1
- activation [5]: 115% (active)
- inhibition [6]: 26.3% (inactive)
- inhibition [7]: 105% (active)

Structure (SMILES): c1csc(-c2nc(-c3ccncc3)no2)c1
- inhibition [1]: 19.7% (inactive)
- inhibition [2]: 47.2% (inactive)
- inhibition [3]: 83.4% (active)
- inhibition (Caspase-3 (Homo sapiens)): 80.4% (active)
- inhibition [4]: 42.1% (inactive)

Structure (SMILES): Nc1ncc(-c2cc3ccccc3oc2=O)s1
- inhibition [1]: 92.7% (active)
- inhibition [2]: 92.8% (active)
- inhibition [3]: 102% (active)
- inhibition (Caspase-3 (Homo sapiens)): 94.6% (active)
- inhibition [4]: 91.7% (active)

Structure (SMILES): N=c1c2c3c(sc2nc2n1CCCCC2)CCCC3
- inhibition [1]: 10.9% (inactive)
- inhibition [2]: 8.4% (inactive)
- inhibition [3]: 10.6% (inactive)
- inhibition (Caspase-3 (Homo sapiens)): 11.1% (inactive)
- inhibition [4]: 11.6% (inactive)

Structure (SMILES): CCOC(=O)c1c(NC(=O)CCl)sc(C(=O)N(CC)CC)c1C
- activation [5]: 27% (inactive)
- activity [8]: 95.3%
- activity [9]: 93.8%

Structure (SMILES): O=C(Nc1ccccc1)Nc1ccccc1C(=O)NCc1ccco1
- inhibition [1]: 2.7% (inactive)
- inhibition [2]: 60.7% (active)
- inhibition [3]: 85.6% (active)
- inhibition (Caspase-3 (Homo sapiens)): 63.9% (active)
- inhibition [4]: 66.7% (active)

Structure (SMILES): O=C(N/N=C/c1cccnc1)c1cc2ccccc2cc1O
- inhibition [1]: 25.3% (inactive)
- inhibition [2]: 22.6% (inactive)
- inhibition [3]: 72.3% (active)
- inhibition (Caspase-3 (Homo sapiens)): 61.6% (active)
- inhibition [4]: 53.8% (active)

Structure (SMILES): O=C(CCl)Nc1cccc(CP(=O)(c2ccccc2)c2ccccc2)c1
- activation [5]: 34% (active)
- inhibition [10]: 27.6% (active)
- inhibition [11]: -20.6% (inactive)
- inhibition [6]: 22.9% (inactive)
- inhibition [7]: 51.3% (active)

Structure (SMILES): COc1cc(NC(=O)c2cncc(-c3ccc(C#N)cc3)c2)cc(C(=O)Nc2cccc(C(F)(F)F)c2)c1
- activation [5]: 83.5% (active)
- activity [8]: 54.6%
- activity [9]: 26.9%
- activity, % sensitization [12]: -1.86%
- activity, % sensitization [13]: -1.47%
- activity, % sensitization [14]: -11.8%
- activity, % sensitization [15]: -16.3%

Structure (SMILES): O=C1/C(=C/c2cccs2)CCC1C1CCCC1 (configuration not stated)
- inhibition [1]: 50.9% (active)
- inhibition [2]: 52.1% (active)
- inhibition [3]: 50.7% (active)
- inhibition (Caspase-3 (Homo sapiens)): 60.9% (active)
- inhibition [4]: 36.6% (inactive)

Structure (SMILES): O=C(Nc1ncc([N+](=O)[O-])s1)C1COc2ccccc2O1 (configuration not stated)
- inhibition [1]: 98.8% (active)
- inhibition [2]: 99.8% (active)
- inhibition [3]: 103% (active)
- inhibition (Caspase-3 (Homo sapiens)): 98.4% (active)
- inhibition [4]: 48.6% (inactive)

Structure (SMILES): C=CCNC(=S)N1CCN(CCN=Cc2c(C)[nH]n(-c3ccc([N+](=O)[O-])cc3)c2=O)CC1
- inhibition [1]: 0.7% (inactive)
- inhibition [2]: 21.1% (inactive)
- inhibition [3]: 28% (inactive)
- inhibition (Caspase-3 (Homo sapiens)): 56.6% (active)
- inhibition [4]: 16.9% (inactive)

Structure (SMILES): COc1ccccc1-c1nnc(-c2ccc(F)cc2)o1
- inhibition [1]: 33.8% (inactive)
- inhibition [2]: 38.6% (inactive)
- inhibition [3]: 73.8% (active)
- inhibition (Caspase-3 (Homo sapiens)): 66.2% (active)
- inhibition [4]: 60.3% (active)

From PubChem BioAssay
